Assay outcomes deposited in PubChem by National Center for Advancing Translational Sciences (NCATS).
Sampled rows, rich in hits. Any-hit rate of the full collection: about 12%.
AmpC no deterg – AmpC beta-lactamase inhibition without detergent. AmpC nitrocefin hydrolysis, absorbance 480 nm, 0.0001% Triton. 330,000 tested, 0.52% active. P00811. Potency, µM (highest dose often 57.1 µM), without a hit: at the highest dose activity change, negative = inhibition, actives largely listed as inhibitors. AID 485341;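 also: plate controls were no compound for no effect and no enzyme for full effect; nearly all actives have a fitted effect of over 20% in size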
Target sequence (P00811 whole entry, looked up): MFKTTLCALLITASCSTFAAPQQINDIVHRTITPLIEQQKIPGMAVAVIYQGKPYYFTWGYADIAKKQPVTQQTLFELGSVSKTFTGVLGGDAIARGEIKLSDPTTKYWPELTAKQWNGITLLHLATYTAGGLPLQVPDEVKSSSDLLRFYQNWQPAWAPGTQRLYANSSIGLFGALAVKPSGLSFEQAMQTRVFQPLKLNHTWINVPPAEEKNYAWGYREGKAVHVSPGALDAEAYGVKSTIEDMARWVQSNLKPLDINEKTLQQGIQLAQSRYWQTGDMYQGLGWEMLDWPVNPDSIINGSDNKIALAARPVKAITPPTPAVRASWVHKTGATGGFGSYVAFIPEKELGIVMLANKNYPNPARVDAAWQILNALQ
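AmpC (5.3 nM in the dispensed reagent) in 20 mM phosphate pH 7.0 with 0.01% (detergent screen) or 0.0001% Triton X-100 was preincubated with compounds for 15 min at room temperature. Nitrocefin was then added from an 800 uM solution, and hydrolysis was followed at 480 nm.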
Sm TGR inh – blocks Schistosoma mansoni thioredoxin glutathione reductase; Q962Y6; purified TGR, DTNB reduction, TNB absorbance 405 nm; Potency, µM (highest dose often 114 µM), for the others: at the top dose activity change, negative = inhibition, usual class: inhibitors; 360,000 tested, 3% active; AID 485364; also: % is scaled to controls: 0 for no effect and ±100 for the full control effect; nearly all actives have a fitted effect of over 60% in size
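Kinetic colorimetric format: TGR-catalysed, NADPH-driven DTNB reduction monitored via TNB absorbance. Enzyme dispensed at 20 nM; compound exposure 15 min at room temperature before reaction start.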
AmpC detergent – AmpC beta-lactamase inhibition with detergent present; P00811; AmpC hydrolysis of nitrocefin, absorbance 480 nm, 0.01% Triton; Potency, µM (titrated, usually from 114 µM), inactives show top-dose activity change, negative = inhibition, usual class: inhibitors; 370,000 tested, 0.041% active;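 also: 0% = no-compound wells and -100% = no-enzyme wells; nearly all actives have a fitted effect of over 25% in size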
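20 mM phosphate pH 7.0 + 0.01% (detergent screen) or 0.0001% Triton X-100; 5.3 nM AmpC reagent; cpd preinc 15 min RT; nitrocefin (800 uM stock) to start; A480 q20 s × 4 min; Activity was normalised to no-enzyme and no-compound control wells.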
Pf growth 96h – inhibits malaria parasite growth, 96 h | AID 504834 | Potency, µM (highest dose often 28.7 µM), without a hit: at the top dose activity change, negative = inhibition, hits mostly inhibitors | 320,000 tested, 6.9% active | P. falciparum luciferase reporter growth, 96 h; also: % is scaled to controls: 0 for no effect and ±100 for the full control effect
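Delayed-death screen, second-generation endpoint: infected erythrocytes, 2% hematocrit, 0.05% parasitemia final; 96 hours at 37 C, 5% CO2; luciferase detection reagent; luminescence decrease equals reduced growth.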
SARS PLpro yeast – SARS-CoV PLP inhibition in yeast; Potency, µM (doses to about 32.9 µM), for the others: at the highest dose activity, positive = growth rescue, hits mostly activators; S. cerevisiae expressing SARS-CoV PLpro, growth rescue; 330,000 tested, 0.19% active; AID 485353; calls by dose curve; also: 0% is about no effect; nearly all actives have a fitted effect of over 55% in size
Pf growth 48h – P. falciparum growth inhibition at 48 hours (one generation); 310,000 tested, 5.9% active; AID 504832; Potency, µM (series often up to 28.7 µM), inactives show at the highest dose activity change, negative = inhibition, actives largely listed as inhibitors; P. falciparum luciferase growth in erythrocytes, 48 h; also: % is scaled to controls: 0 for no effect and ±100 for the full control effect
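Firefly luciferase activity from engineered P. falciparum reports growth; inhibitors lower the luminescent signal. Cultures contained 2% hematocrit erythrocytes at 0.1% final parasitemia.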
The depositor's hits bear a star; [ ] = another dose, or the depositor's remark. Unless noted, calls follow the shape of the dose curve; as a rule, active = well fitted curve in the direction sought with a large enough effect; inconclusive = small, poorly fitted or top-dose-only effect, or another doubt; inactive = no such curve, though single readings can be large; an effect the other way counts as inactive or inconclusive. Potency is read from the fitted curve at half-maximal effect.

Results for Cc1cc(O)c(C(c2cccc(F)c2)N2CCC(C)CC2)c(=O)n1Cc1ccco1 (stereo unspecified) ?
Sm TGR inh: 25.1µM*; AmpC detergent: -0.7%

Results for O=C(COc1ccccc1Br)Nc1ccc(S(=O)(=O)N2CCCC2)cc1 ?
AmpC no deterg: -27.2%; Sm TGR inh: -3.6%; AmpC detergent: -13.2%; Pf growth 96h: inconclusive; SARS PLpro yeast: -21.6%; Pf growth 48h: 5.86µM*

What do the screens show for `COc1ccc(Br)cc1/C(C)=N/NC1=NCCN1`?
AmpC no deterg: -32.9%; Sm TGR inh: -14.0%; AmpC detergent: 2.0%; SARS PLpro yeast: -6.7%; Pf growth 48h: 1.9%

Results for CCS(=O)(=O)N1CC(=O)N(c2ccc(C)c(C)c2)C(C)(C(=O)NC2CCCCC2)C1 (stereo unspecified) ?
Sm TGR inh: 8.0%; AmpC detergent: 16.5%

Results for COc1ccc(CC(=O)Nc2c3c(nn2C(C)(C)C)CS(=O)(=O)C3)cc1 ?
AmpC no deterg: -1.9%; Sm TGR inh: -22.3%; AmpC detergent: 2.6%; Pf growth 96h: 31.1%; SARS PLpro yeast: 2.4%; Pf growth 48h: 2.9%

How did C=CCn1nnnc1SCC(=O)Nc1ccc(OC)cc1 do in these assays?
AmpC no deterg: -33.9%; Sm TGR inh: -2.1%; AmpC detergent: inconclusive; Pf growth 96h: -36.7%; SARS PLpro yeast: 0.5%; Pf growth 48h: 39.2%

Results for Clc1ccc2c(c1)C(C1=NCCN1)c1ccccc1CS2 (stereo unspecified) ?
AmpC no deterg: -26.6%; Sm TGR inh: 4.3%; AmpC detergent: 5.8%; Pf growth 96h: -18.3%; SARS PLpro yeast: 9.7%; Pf growth 48h: inconclusive

How did O=C(N/N=C\c1ccncc1)c1ccc(Cl)s1 do in these assays?
AmpC no deterg: -15.9%; Sm TGR inh: 4.3%; AmpC detergent: 8.1%; Pf growth 96h: 13.1µM*; SARS PLpro yeast: -0.7%; Pf growth 48h: 9.8%

What do the screens show for `Cn1nnc2c[n+](CC(=O)c3ccc(Cl)cc3)cc(Br)c21`?
AmpC no deterg: -16.4%; Sm TGR inh: inconclusive; AmpC detergent: -0.6%; Pf growth 96h: -1.5%; SARS PLpro yeast: 0.7%; Pf growth 48h: -4.3%

How did O=C(NC1=NCCS1)Nc1ccccc1 do in these assays?
AmpC no deterg: -17.9%; Sm TGR inh: -18.2%; AmpC detergent: -2.2%; Pf growth 96h: 88.1%; SARS PLpro yeast: -7.7%; Pf growth 48h: 337.0%

What do the screens show for `CCN1C(=O)/C(=C/c2cccs2)SC1=Nc1ccc(OC)cc1`?
AmpC no deterg: -18.6%; Sm TGR inh: 13.7%; AmpC detergent: -13.3%; Pf growth 96h: 4.65µM*; SARS PLpro yeast: 3.6%; Pf growth 48h: -21.7%

Results for COc1ccc(C(=O)NCC(c2ccc3c(c2)OCO3)N2CCN(c3ccc(OC)cc3)CC2)cc1 (stereo unspecified) ?
AmpC no deterg: -9.4%; Sm TGR inh: -7.8%; AmpC detergent: -14.7%; Pf growth 96h: 2.62µM*; SARS PLpro yeast: 0.4%; Pf growth 48h: inconclusive

Results for CN1CCN(CCc2nc3cc(NC(=O)COc4ccc(Cl)cc4)ccc3n2C)CC1 ?
AmpC no deterg: 70.0%; Sm TGR inh: inconclusive; AmpC detergent: 2.4%; Pf growth 96h: 9.28µM*; SARS PLpro yeast: -3.4%; Pf growth 48h: inconclusive

Results for CCO[C@@H]1OC(C(=O)N2CCN(Cc3ccccc3)CC2)=C[C@H](c2ccc(Br)cc2)[C@H]1CCCO ?
AmpC no deterg: 171.2%; Sm TGR inh: inconclusive; AmpC detergent: -5.9%; Pf growth 96h: 13.1µM*; SARS PLpro yeast: -0.8%; Pf growth 48h: inconclusive

How did N#CCC(=O)Nc1ccc(C(=O)NCc2cccc(Cl)c2)cc1 do in these assays?
AmpC no deterg: 17.8µM*; Sm TGR inh: 3.1%; AmpC detergent: -10.6%; Pf growth 96h: inconclusive; SARS PLpro yeast: 0.2%; Pf growth 48h: -14.3%

What do the screens show for `Cc1nc2nc(SCC(=O)NCCCN3CCCCCC3)nn2c(C)c1Cc1ccccc1Cl`?
AmpC no deterg: 114.1%; Sm TGR inh: 4.3%; AmpC detergent: 3.5%; Pf growth 96h: -6.3%; SARS PLpro yeast: -0.8%; Pf growth 48h: -26.3%

Results for COc1ccc(Nc2cc(C)nc3ncnn23)c(OC)c1 ?
AmpC no deterg: -21.2%; Sm TGR inh: 0.0%; AmpC detergent: -13.7%; Pf growth 96h: 2.94µM*; SARS PLpro yeast: -7.9%

How did O=C(CN1CSCC1=O)N1CCN(S(=O)(=O)c2cc(C(F)(F)F)ccc2Cl)CC1 do in these assays?
AmpC no deterg: 1.2%; Sm TGR inh: 1.2%; AmpC detergent: 0.0%; Pf growth 96h: 2.9%; SARS PLpro yeast: -3.3%; Pf growth 48h: inconclusive

Results for CCOC(=O)c1cc(-c2ccccc2)sc1NC(=O)C(C)N1C(=O)NC(C)(c2ccc(Cl)cc2)C1=O (stereo unspecified) ?
AmpC no deterg: inconclusive; Sm TGR inh: -5.9%; AmpC detergent: -9.0%; Pf growth 96h: 9.28µM*; SARS PLpro yeast: -6.9%

Results for COc1ccccc1-c1nc2c(c(SCC(=O)Nc3ccc(C)c(C)c3)n1)Cc1c(CO)cnc(C)c1O2 ?
Sm TGR inh: -0.3%; AmpC detergent: -2.3%

Results for COc1ccc(/C=C/S(=O)(=O)NCc2ccccc2)cc1OC ?
AmpC no deterg: -2.6%; Sm TGR inh: -6.6%; AmpC detergent: -14.8%; Pf growth 96h: 38.7%; SARS PLpro yeast: -2.1%; Pf growth 48h: 11.7µM*

What do the screens show for `CCOC(=O)c1[nH]c(C)c(C(=O)Nc2ccc(F)cc2)c1C`?
AmpC no deterg: -14.6%; Sm TGR inh: -24.6%; AmpC detergent: -12.6%; Pf growth 96h: -27.7%; SARS PLpro yeast: -3.3%

What do the screens show for `COc1cccc(C#Cc2c(CO)[nH]c3ccccc23)c1`?
AmpC no deterg: -34.7%; Sm TGR inh: 31.6µM*; AmpC detergent: 2.3%; Pf growth 96h: inconclusive; SARS PLpro yeast: 1.3%; Pf growth 48h: inconclusive

How did CCCOc1ccc(N2C(=O)CC(N(Cc3ccco3)C(=O)CC)C2=O)cc1 (stereo unspecified) do in these assays?
AmpC no deterg: 16.9%; Sm TGR inh: 14.1µM*; AmpC detergent: 2.1%; Pf growth 96h: 51.5%; SARS PLpro yeast: 0.9%; Pf growth 48h: inconclusive
